# Measured values as given in PubChem BioAssay AID431 (Sanford-Burnham Center for Chemical Genomics, 2006).
# In all, about 63,000 compounds went through this assay and about 1,100 (1.7%) were called active. The sample as a whole holds a higher share of actives than the screen did. Entries with a potency or affinity are not part of this list. Values without a mark were called inactive.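 The calls were made as follows: active = compounds whose percent cytotoxicity in the single-dose primary screen, scaled between solvent and toxic-drug controls, exceeds 50; inactive = the rest.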
# Test: viability loss of HPDE-C7K cells – cell-based, fluorescence, HTS, primary screen (AID 431);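 also: 0% = DMSO solvent wells and 100% = doxorubicin-treated wells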
# Settings: HPDE-C7K KRASV12 cells, Alamar Blue viability, 48 h; at 10 µM; hits give high values
row,Structure (SMILES),cytotoxicity
1,CCSC1=C(C#N)C2(CCCC2)C(C#N)=C(N)N1,18.9%
2,Cc1cc(C(=O)N2CCN(c3cccc(Cl)c3)CC2)c(C)o1,62.7% (active)
3,CC(=NC1CCCC1)c1c(C)[nH]n(-c2nc3ccccc3s2)c1=O,-31.1%
4,CCCc1nnc(NC(=O)c2cccc(OC)c2)s1,-25.2%
5,Cc1ccc(CNc2ccc3c(c2)OCO3)cc1,28.9%
6,COc1ccc(CCn2c(-n3nc(C)cc3C)nc3c2c(=O)[nH]c(=O)n3C)cc1,52.6% (active)
7,Cc1ccc(C2CC(=O)c3cnc(N4CCN(c5ccccc5)CC4)nc3C2)cc1 (stereo unspecified),17.2%
8,O=C(O)c1cccc(Nc2nc(N3CCOCC3)nc(N3CCOCC3)n2)c1,1.7%
9,c1cn2cc(-c3ccc4c(c3)OCO4)nc2s1,15.3%
10,CCc1ccc(CCC(=O)Nc2sc3c(c2C#N)CCCC3)o1,73.8% (active)
11,Cn1c(-c2ccc3c(c2)OCO3)cnc1NCc1cccc(Cl)c1,63.6% (active)
12,COc1ccc(CCNC2CC(=O)N(CCc3ccc(OC)c(OC)c3)C2=O)cc1OC (stereo unspecified),6.1%
13,O=C(Nc1ccc(F)cc1)N1CCN(C/C=C/c2ccccc2)CC1,25.8%
14,CC(=O)c1cccc(NC(=O)CC2SC(N3CCCCC3)=NC2=O)c1 (stereo unspecified),-7.4%
15,Cc1cc2c(c(=O)n1CCN(C)C)C(c1ccc(Br)cc1)C(C#N)=C(N)O2 (stereo unspecified),54.2% (active)
16,O=C(Nc1ccc(N2CCOCC2)cc1)Nc1ccc2nc(-c3ccco3)c(-c3ccco3)nc2c1,80.3% (active)
17,COc1ccc(NC2C=CS(=O)(=O)C2)c(OC)c1 (stereo unspecified),4.8%
18,c1coc(-c2nn3c(-c4ccco4)nnc3s2)c1,-16.1%
19,O=C(CCN1CCN(CCC(=O)c2ccccc2)CC1)c1ccccc1,-9.4%
20,COc1cccc(-c2nc(NC(C)(C)C)c3ccccc3n2)c1O,20.9%
21,COc1ccccc1N1CC(O)=C(c2nc3ccccc3c(=O)[nH]2)C1=N,26.5%
22,CCOC(=O)c1[nH]c(C)c(C(=O)c2cc(F)ccc2F)c1C,70.6% (active)
23,CCCn1c(CNS(=O)(=O)c2ccc(C)cc2)nc2ccccc21,5.2%
24,Cc1onc(-c2ccccc2Cl)c1C(=O)Oc1cc(N)n(S(=O)(=O)c2ccc(F)cc2)n1,36.8%
25,CCCCN(CCCC)S(=O)(=O)c1ccc(C(=O)Nc2nnc(COC)o2)cc1,66.7% (active)
26,COc1cc(C)c(C#N)c(OC)n1,0%

row,Structure (SMILES),cytotoxicity
1,COc1ccc(-c2[nH]ncc2Oc2ccccc2OC)c(O)c1,42.5%
2,C=CCn1sc(N)c(C(=O)OCC)c1=S,9%
3,c1ccc(-n2nnnc2Sc2n[nH]c(-c3ccncc3)n2)cc1,-8.6%
4,CC1CCN(CCNC(=O)C2CCCN(S(=O)(=O)c3cccc4nonc34)C2)CC1 (stereo unspecified),-4.5%
5,CCOC(=O)Nc1ccc2c(c1)Sc1ccccc1N2C(=O)CCN1CCOCC1,1.2%
6,N#CC1=C(N)OC2=C(C(=O)CCC2)C1c1ccc(OC(=O)N2CCOCC2)cc1 (stereo unspecified),-4.6%
7,CCCCn1c(-c2cc(Cl)ccc2OC)n[nH]c1=S,-11.5%
8,O=C(c1ccc(F)cc1)N(Cc1ccccc1)C1CCS(=O)(=O)C1 (stereo unspecified),-7.8%
9,CC(C)CNS(=O)(=O)c1ccc(CCC(=O)N2CCN(Cc3ccccc3)CC2)cc1,-1.6%
10,CCOc1ccc(-n2c(=O)cc(N3CCN(c4ccccc4)CC3)[nH]c2=O)cc1,7.9%
11,CC(=O)NC1CCN(C(=O)N2CCCC2)CC1,7.7%
12,COc1cccc(Oc2nnnn2-c2ccccc2)c1,-16.1%
13,O=C1N(CN2CCN(c3cccc(Cl)c3)CC2)c2ccccc2C12OCCCO2,0%
14,COc1ccc(CNc2nc3c(c(=O)n(Cc4ccc(Cl)cc4)c(=O)n3C)n2C)cc1,32.7%
15,N#CC1=C(N)Oc2cc(O)ccc2C1c1ccccc1 (stereo unspecified),1.7%
16,COCCn1c(SCC(=O)Nc2ncc(C)s2)nc2sc3c(c2c1=O)CCC3,14.3%
17,COc1ccc(C2CC(=O)c3c([nH]c(C(=O)OC(C)C)c3C)C2)cc1OC (stereo unspecified),-16.2%
18,CNc1nc(C)c(C(=O)OCc2ccccc2)s1,-0.8%
19,CCOC(=O)N1CCC(NC(=O)CNS(=O)(=O)c2ccc(Br)s2)CC1,6.3%
20,Cc1cc2c(c(=O)n1CCN(C)C)C(c1ccc(Cl)cc1)C(C#N)=C(N)O2 (stereo unspecified),-10.1%
21,COc1ccccc1N1CCN(Cc2ccc(OC)c(OC)c2OC)CC1,-15.5%
22,CCN(CC)c1ccc(NC(=O)c2cccc(OC)c2)c(C)c1,55.4% (active)
23,CCOC(=O)c1ccc(N2C(=O)C(C)=C(C)C2=O)cc1,35.6%
24,O=C(NCc1ccco1)C(c1cccnc1)N(C(=O)Cn1nnc2ccccc21)c1ccc(F)cc1 (stereo unspecified),9.8%
25,CC1C(=O)C(C)C(c2ccc3c(c2)OCO3)NC1c1ccc2c(c1)OCO2 (stereo unspecified),1.3%
26,O=C(CSc1nnc(-c2cc3ccccc3cc2O)n1Cc1ccco1)c1ccc(F)cc1,13.1%

row,Structure (SMILES),cytotoxicity
1,Cn1nc(-c2ccc(Cl)cc2)c2cc(C(=O)N3CCN(c4ccccn4)CC3)sc21,-7.2%
2,COc1cc(C(=O)Nc2ccc(S(=O)(=O)N3CCCCC3C)cc2)cc(OC)c1OC (stereo unspecified),0.7%
3,O=C(c1cc(-c2ccccc2)nc2ccccc12)N1CCN(c2ccccn2)CC1,27.1%
4,COC(=O)c1ccccc1NC(=O)CSc1nc(-c2ccco2)cc(C(F)(F)F)n1,51.7% (active)
5,CC(=O)Nc1ccc(S(=O)(=O)N2CCC(c3nc4ccccc4[nH]3)CC2)cc1,10.6%
6,O=S1(=O)C=C(Sc2nnc(-c3ccccc3)o2)c2ccccc21,26.2%
7,Cc1ccc(-c2nnn(CC(=O)N(c3ccccc3)C(C(=O)NC3CCCC3)c3ccco3)n2)o1 (stereo unspecified),-7.9%
8,COc1cc2nc(-c3cccs3)oc(=O)c2cc1OC,9.6%
9,CCOC(=O)c1c(C)oc2ccc(NS(=O)(=O)c3ccc4c5c(cccc35)C(=O)N4)cc12,69.9% (active)
10,CCOC(=O)Cn1c(C)c(C#N)c2ccccc21,8.1%
11,COc1ccccc1/C=c1\sc2nc(-c3ccncc3)nn2c1=O,-13.5%
12,O=C(CN1C(=O)NC2(CCCc3ccccc32)C1=O)N1CCc2ccccc2C1 (stereo unspecified),-21.3%
13,CCCc1ccc(Oc2cn[nH]c2-c2ccc(O)c(C)c2O)cc1,119% (active)
14,CCOC(=O)c1c(C)n(C)c2cc(Br)c(C(=O)OC)cc12,5.9%
15,CCCOc1c(OC)cccc1C1CC(=O)Nc2cc3c(cc21)OCO3 (stereo unspecified),9.6%
16,Cc1nnc(NC(=O)c2ccc(S(=O)(=O)N3CCCCCC3)cc2)o1,6.5%
17,Cc1ccc(-c2csc3nc(C)n(-n4cccc4)c(=O)c23)o1,0.5%
18,COc1ccc(N(CC(=O)Nc2ccc(C)cn2)S(=O)(=O)c2c(C)noc2C)cc1,-11.9%
19,CCc1nnc(NC(=O)CSc2nnc(Cc3ccccc3)n2-c2ccccc2)s1,-4.7%
20,C=C(C)COc1ccc(-c2nc(N)ncc2-c2ccc(OC)cc2)c(O)c1,120% (active)
21,COc1cccc(-n2ccnc2SCC(=O)Nc2nccs2)c1,-7.9%
22,COc1ccc(/C(O)=C2\C(=O)C(=O)N(c3cc(C)on3)C2c2ccccc2OC)cc1 (stereo unspecified),9.4%
23,COc1ccc(-n2nnnc2S(=O)(=O)CC(=O)N2CCCCC2)cc1,56.8% (active)
24,Cc1ccc(CNC(=O)C2CCN(S(=O)(=O)c3cccs3)CC2)o1,-10.5%
25,COc1ccc(-c2cnc(SCC(=O)Nc3ccc4c(c3)OCO4)n2Cc2ccco2)cc1,18.8%
26,C=CCc1ccc(OCC(O)CN2CCCCC2C)c(OC)c1 (stereo unspecified),22.6%

row,Structure (SMILES),cytotoxicity
1,COC(=O)c1c(C)[nH]c(C(=O)C(C)Sc2nnc(-c3cc(OC)c(OC)c(OC)c3)o2)c1C (stereo unspecified),11.4%
2,COc1c(Br)cc(Br)cc1/C=N/n1c(C)nnc1C,11.1%
3,CCOc1ccccc1NC(=O)N1C2CCCC1CC(NC(=O)C1CC1)C2 (stereo unspecified),-3.2%
4,N#Cc1c(NC(=O)c2ccc(Br)o2)n(-c2ccccc2)c2nc3ccccc3nc12,58.7% (active)
5,Cc1nc(N2CCc3ccccc3C2)[nH]c(=O)c1CCC(C)C,8.4%
6,COc1ccc(CCNC(=O)C2CCN(C(=O)N(C)C)CC2)cc1OC,-12.4%
7,COc1cc(-c2nnc(COc3ccc4ccccc4c3)o2)cc(OC)c1OC,36.9%
8,COc1cc2c(=O)n(Cc3ccco3)c(=O)n(CC(=O)c3cccc(Br)c3)c2cc1OC,50% (active)
9,OC(CN1CCN(c2ccccn2)CC1)Cn1c2ccccc2c2ccccc21 (stereo unspecified),53.3% (active)
10,COc1ccc(C(=O)O)cc1F,2.5%
11,CCOc1cc(C2C(C#N)=C(N)OC3CCCC(=O)C32)ccc1OCCN1CCOCC1 (stereo unspecified),-27%
12,O=C(O)CC(CNS(=O)(=O)c1ccccc1)c1ccccc1 (stereo unspecified),0%
13,O=C1NC(c2ccccc2)(C(F)(F)F)SC2=NCCCN12 (stereo unspecified),6.7%
14,CCc1[nH]nc2c1C(c1ccc(Br)s1)C(C#N)=C(N)O2 (stereo unspecified),5%
15,COCCCN1C(=O)c2[nH]nc(-c3cc(C)cc(C)c3O)c2C1c1ccc(O)c(OC)c1 (stereo unspecified),12%
16,O=C(CN(C1CCCCC1)S(=O)(=O)c1ccc(F)cc1)NC1CC1,-2.7%
17,COC(=O)c1[nH]c(C)c(/C(O)=C2\C(=O)C(=O)N(CCN(C)C)C2c2cc(OC)ccc2OC)c1C (stereo unspecified),-7.9%
18,COc1ccccc1-c1nn2c(-c3ccccc3Cl)nnc2s1,-7.7%
19,CC(C)[C@H](NC(=O)OC(C)(C)C)c1nnc(S(=O)(=O)Cc2c(F)cccc2Cl)o1,-5.9%
20,CCn1c(COc2ccccc2)nnc1SCC(=O)C(C)(C)C,16.4%
21,CNC(=O)c1ccc(N(Cc2ccccc2C)S(C)(=O)=O)cc1,2.8%
22,COC(=O)c1c(NC(C)=O)sc2c1CCCC2,3.4%
23,CCOC(=O)C(CCSC)NC(=O)CN (stereo unspecified),-9.8%
